Laboratory results from PubChem BioAssay (NCATS).
Values joined by “and” are separate entries in the source; they are usually repeats but may differ in a detail not shown here. Equal values may be shown once. Results filed as inconclusive are left out. A structure can be active in one record and inactive in another. Unmarked numbers belong to inactive results. Active and inactive are the calls of the source. The call rests on the fitted dose curve; in most records, active means well fitted activation curve with a large enough effect; inconclusive means small, poorly fitted or top-dose-only effect; inactive means no such curve, though single readings can be large or run the other way. Numbered stars: 1 amine (or outer) side, 2 acyl side, 3 side chain; on linkers, the order of the positions; unused ones are H or OH. Square brackets hold non-standard residues; d marks the D form. Peptide text beside a SMILES is read from it. X10 = O=C(C(CC(O)CO)O[*:1])[*:2]; NMeV = CN[CH](C(=O)O)C(C)C; NMeA = CN[CH](C)C(=O)O; βAla = NCCC(=O)O

target: Cellular tumor antigen p53 (Homo sapiens) (UniProt P04637); experiment: Primary qHTS for small molecule compounds that upregulate eGFP-tagged delta133p53alpha (in N-terminal) cells. (AID 2060322); details: NCI-H358 eGFP-delta133p53alpha fluorescence, 24 h; activation: hits give high values; further: nearly all actives have a fitted effect of over 75% in size;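 on activation: cells pre-induced with doxycycline then dosed without doxycycline; series mostly up to about 56 µM; 0% = DMSO vehicle and 100% = reference activator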
Source text: Assay Development and Screening Technology
National Center for Advancing Translational Sciences (NCATS),
National Institute of Health (NIH), Rockville, Maryland
Cellular senescence (CS) is one of the hallmarks of aging and age-related diseases. Senescent cells are characterized by an irreversible growth arrest, an increase in senescence-associated beta-galactosidase (SA-beta-gal) activity and p16INK4a expression, an activation of the DNA damage response pathways, and the emergence of a senescence-associated secretory phenotype (SASP).
Delta133p53alpha, a human/primate-specific p53 protein isoform, delays or inhibits the induction of CS and SASP in various types of human cells, including progeria-derived fibroblasts, primary normal astrocytes, and CD8+ T lymphocytes. Induction of delta133p53alpha with small molecule compounds may provide therapeutic opportunities for inhibition of senescence/SASP-associated pathologies in progeria syndromes, astrocyte-mediated neuroprotection in neurodegenerative diseases, and possibly prevention and treatment of a wider range of senescence- and aging-associated diseases.
Here we report the development and validation of a cell-based quantitative high throughput screening (qHTS) assay in 1,536-well format. This qHTS assay uses the NCI-H358 cell line with doxycycline-inducible expression of enhanced green fluorescent protein (eGFP)-tagged delta133p53alpha, which allows efficient and highly quantitative measurement of the protein levels.
PROTOCOL TABLE (as described by Inglese J, Shamu CE and Guy RK. 2007)
SEQUENCE No. (e.g., 1, 2, 3, etc.); […] (e.g., Cells, Incubation, Reagent, etc.); VALUE; DESCRIPTION.
1; Cells; 4uL; 800 doxycycline treated cells / well in doxycycline-free media, 1536-well black, clear-bottom low base Aurora microplates.
2; Compounds; 23 nL; Kalypsis pin tool (Wako) equipped with 1536-well pin heads, 5-azacytidine positive control.
3; Incubation; 24 hr; 37C, 5% CO2; 95% relative humidity.
4; Aspiration; 1x; BioTek EL406 washer dispenser (Agilent).
5; Fixing; 3.5% paraformaldehyde, BioTek EL406 washer dispenser (Agilent).
6; Washing; 1x PBS; BioTek EL406 washer dispenser (Agilent).
7; Nuclei staining; 1:1000 dilution of Hoechst 33342 (Thermofisher), BioTek EL406 washer dispenser (Agilent).
8; Incubation; 20 min; in the dark at room temperature.
9; Washing; 2x, 1x PBS (ThermoFisher), BioTek EL406 washer dispenser (Agilent).
10; Reagent; 10 uL; 1x PBS per well, sealed with clear adhesive tape.
NOTES (numbers refer to sequence numbers above).
1. NCI-H358 cells expressing eGFP-tagged delta133p53alpha were grown in T75 culture flasks and treated with doxycycline for 24h, at 10 ng/ml for eGFP-D133p53a cells (N-terminal cell) and 100 ng/ml for D133p53a-eGFP cells (C-terminal cells). Cells were trypsinized, counted using a Counted 3 Automated Cell Counter (Thermo Fisher), and diluted to a concentration of 200,000 cells/ml. A Multidrop Combi Reagent Dispenser (ThermoFisher) was used to dispense 800 cells/well in […] of doxycycline-free media, into 1536-well black/clear bottom low base plates (AuroraMicroplates).
2. After plating cells, 23 nl of compound library, DMSO vehicle control or positive control (5-azacytidine) were transferred by Pin Tool (Wako). The plate map layout was the same for each plate: (column 1) non-doxycycline treated cells + DMSO vehicle control; (column 2) doxycycline treated cells + DMSO vehicle control baseline; (column 3) doxycycline treated cells + positive control 57.5 uM final concentration 5-azacytidine; (column 4) doxycycline treated cells + serial dilution of 5-azacytidine, 16-point 1:2 titration spanning 1.8 nM to […] final concentration; (columns 5-48) doxycycline treated cells + titration of library compounds.
3. Cells were incubated at 37 °C, 5 % CO2, 95% RH with breathable metal lid for 24h.
4-10. […] After two washes, 10 ul of 1X PBS (Thermo Fisher) was dispensed to each well. Clear adhesive plate seals (VWR) were applied and plates stored at 4 °C.
11. […]
Potency means the concentration at half of the fitted maximal effect.

Sequence of Cellular tumor antigen p53 (Homo sapiens) (P04637 whole entry, looked up): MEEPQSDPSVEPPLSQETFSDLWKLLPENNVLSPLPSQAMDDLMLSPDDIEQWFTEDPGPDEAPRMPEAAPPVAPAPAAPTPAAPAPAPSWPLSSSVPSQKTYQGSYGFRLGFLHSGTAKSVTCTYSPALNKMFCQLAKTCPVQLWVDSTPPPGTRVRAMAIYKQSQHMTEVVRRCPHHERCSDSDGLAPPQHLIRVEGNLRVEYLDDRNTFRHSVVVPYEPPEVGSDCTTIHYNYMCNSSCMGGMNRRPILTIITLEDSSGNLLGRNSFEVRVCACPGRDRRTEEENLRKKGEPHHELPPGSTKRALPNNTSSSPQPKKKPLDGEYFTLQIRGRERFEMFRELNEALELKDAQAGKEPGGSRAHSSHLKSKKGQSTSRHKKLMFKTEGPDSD

| Structure (SMILES) | activation | Potency |
| --- | --- | --- |
| CC(C)C(=O)c1c(C(C)C)nn2ccccc12 | -13.4% and -31.4% |  |
| C[C@@H]1O[C@@H](OC[C@H]2O[C@@H](OC(CCCCc3ccc(O)cc3)CCc3ccc(O)cc3)[C@H](O)[C@@H](O)[C@@H]2O)[C@H](O)[C@H](O)[C@H]1O (stereo not given in full) | 6.11% |  |
| COC(=O)N1CC2(CC2)C[C@H](C(=O)NO)[C@H]1C(=O)N1CCN(c2ccccc2)CC1 | 12.6% |  |
| CCN(CC)Cc1ccc(C(=O)N(CCc2ccccc2OC)[C@@H]2CCNC2)cc1 | 3.34% |  |
| CC(C)n1nc(-c2cc3cc(O)ccc3[nH]2)c2c(N)ncnc21 | 17.6% | 21.3 µM (active) |
| COc1cccc(-c2cc(F)ccc2C2Cc3nc(N)nc(C)c3C(=O)N2)n1 (stereo not given) | 2.86% |  |
| O=C(CCN1CCN(CCO)CC1)N1c2ccccc2Sc2ccc(C(F)(F)F)cc21 | -5.08% |  |
| CC(C)(O)/C=C1/C(=O)C(C)(C)C(=O)C(C)(C)C1(O)O[C@@H]1O[C@H](COC(=O)c2cc(O)c(O)c(O)c2)[C@@H](O)[C@H](O)[C@H]1O (stereo not given in full) | 0.763% |  |
| C[C@@H]1O[C@@H](O[C@H]2[C@H](O)[C@@H](O[C@@H]3O[C@H](CO)[C@H](O)[C@H](O)[C@H]3O)[C@H](O[C@H]3CC[C@@]4(C)C(CC[C@]5(C)C4CC=C4[C@@H]6CC(C)(C)CC[C@]6(C(=O)O[C@@H]6O[C@H](CO)[C@@H](O)[C@H](O)[C@H]6O)CC[C@]45C)C3(C)C)O[C@@H]2C(=O)O)[C@H](O)[C@H](O)[C@H]1O (stereo not given in full) | 5.34% |  |
| CC(COc1ccccc1)N(CCCl)Cc1ccccc1 (stereo not given) | -9.21% and 7.69% |  |
| C=C1CCC2C(C)(C)CC(O)CC2(C)C1CCC(C)CCOC(=O)CCC(=O)O (stereo not given) | 17.6% |  |
| CC1CCC2(C(=O)O)CCC3(C)C(=CCC4C5(C)CCC(O)C(C)(C(=O)O)C5CCC43C)C2C1(C)O (stereo not given) | -8.4% |  |
| COC(=O)CC1OC(C)C2=C(O)c3c(O)cccc3C(=O)C23OC13 (stereo not given) |  | 5.88 µM (active) |
| Cc1ccc(-c2ncc[nH]2)cc1NC(=O)c1ccc(OCc2ccccn2)cc1 | -2.86% |  |
| Clc1cccc(-n2nnnc2NCc2ccccc2Oc2ccccn2)c1Cl | -7.52% and 10.5% |  |
| CC1OC(O[C@@H]2[C@H](O)[C@@H](OC3OC(CO)C(O)C(O)C3O)[C@H](OC(=O)[C@]34CCC(C)(C)C[C@H]3C3=CCC5[C@@]6(C)CC[C@H](O[C@@H]7O[C@H](C(=O)O)[C@@H](O)[C@H](O[C@@H]8OC[C@@H](O)[C@H](O)[C@H]8O)[C@H]7O[C@@H]7O[C@H](CO)[C@H](O)[C@H](O)[C@H]7O)[C@@](C)(C=O)C6CC[C@@]5(C)[C@]3(C)C[C@H]4O)O[C@@H]2C)C(O)C(O)C1OC1OCC(O)C(O)C1O (stereo not given in full) | 5.34% |  |
| C=C1CC[C@@H]2[C@@](C)(CO[C@@H]3O[C@H](CO)[C@@H](O)[C@H](O)[C@H]3O)[C@H](O)CC[C@@]2(C)[C@@H]1CC/C(C)=C/CO[C@@H]1O[C@H](CO)[C@@H](O)[C@H](O)[C@H]1O | 23.2% |  |
| COc1cc(CCc2ccc(OCC=C(C)C)cc2)cc(OC)c1OC | -17.6% |  |
| O=c1[nH]c(=O)n([C@H]2CCCO2)cc1F | -9.6% and 3.34% |  |
| CCC/C=C/C(=O)O[C@H]1CC(C)(C)CC2[C@]13[C@H](O)O[C@@]21CCC2[C@@]4(C)CC[C@H](O[C@@H]5O[C@H](C(=O)O)[C@@H](O)[C@H](O[C@@H]6O[C@H](CO)[C@H](O)[C@H](O)[C@H]6O[C@@H]6O[C@@H](C)[C@H](O)[C@@H](O)[C@H]6O[C@@H]6OC[C@](O)(CO)[C@H]6O)[C@H]5O[C@@H]5O[C@H](CO)[C@H](O)[C@H](O)[C@H]5O)C(C)(C)C4CC[C@@]2(C)[C@]1(C)C[C@H]3OC(C)=O (stereo not given in full) | -4.58% |  |

| Structure (SMILES) | activation | Potency |
| --- | --- | --- |
| Cc1cn2c(N)c(Cl)cc(C(=O)NCC3CCN(CC(C)C)CC3)c2n1 | -0.893% |  |
| CCC(C)C1NC(=O)C2CCCN2C(=O)C(CC(O)CO)OC(=O)CCNC(=O)C(C)N(C)C(=O)C(C(C)C)N(C)C1=O (stereo not given) (cyclo([X10]PI[NMeV][NMeA][βAla]); configuration not given here) | -16% |  |
| COc1cc2c(c(OC)c1CC=C(C)C)C[C@H](c1ccc(O)cc1O)CO2 | 12.5% |  |
| COCCNCc1ccc(-c2cc3nccc(Oc4ccc(NC(=O)C5(C(=O)Nc6ccc(F)cc6)CC5)cc4F)c3s2)nc1 |  | 19 µM (active) |
| CC(=O)CC(c1ccc([N+](=O)[O-])cc1)c1c(O)c2ccccc2oc1=O (stereo not given) | -10% |  |
| CC(=O)NC(Cc1c[nH]c2ccccc(=O)c12)C(=O)O (stereo not given) | -2.29% |  |
| CC(C)(C)c1ccc(C(=O)CCCCl)cc1 | 3.95% |  |
| CC(C)Cc1ccc([C@H](C)C(=O)O)cc1 | -12.1% |  |
| C/C(=C\C(=O)OCCCCCCCCC(=O)O)C[C@@H]1OC[C@H](C[C@@H]2O[C@H]2[C@@H](C)[C@H](C)O)[C@@H](O)[C@H]1O | -7.64% |  |
| CC1=C(C)C(=O)C(C(CCCCCC(=O)O)c2ccccc2)=C(C)C1=O (stereo not given) | -10.7% and 34% |  |
| c1ccc2c(c1)CCC[C@H]2Nc1nc2ccccc2[nH]1 | 27.9% |  |
| Brc1ccc([C@H]2CN3CCSC3=N2)cc1 | -4.33% and 7.97% |  |
| O=C(O)C1(C(=O)O)CCC1.[NH2-].[NH2-].[Pt+2] | 0.565% |  |
| Cc1cc2c(cc1N1C(=O)c3cccc4c(CCCO)ccc(c34)C1=O)n(C)c(=O)n2C | 5% |  |
| N#CC(=Cc1ccc(O)c(O)c1)C(=O)NCc1ccccc1 |  | 34.3 µM (active) |
| O=C(CCO[C@@H]1O[C@H](CO)[C@@H](O)[C@H](O)[C@H]1O)c1ccc(O)cc1 | -6.87% |  |
| OC[C@@H](O)[C@H](O)[C@H](O)[C@@H](O)CO | -3.35% and 22.6% |  |
| O=C1NCCc2[nH]c(-c3ccncc3)cc21 |  | 7.69 µM (active) |
| CC1=C(C)C(=O)OC(C(C)C2CCC3C4C5OC5C5(O)CC(OC6OC(CO)C(OC7OC(C)C(O)C(O)C7O)C(O)C6O)CC(O)C5(C)C4CCC23C)C1 (stereo not given) | 3.57% |  |
